From PubChem BioAssay
The list is not random: actives were taken first. Their share in the collection is about 0.37%.
HRas wt GTP: modulators of GTP binding to HRas wildtype, primary screen, biochemical, bead-based flow cytometry, multiplex; GTP binding activity, % at 10 µM; GST-Ras wt beads, Bodipy-FL-GTP binding; actives lie on both sides; 190,000 tested, 0.14% active; GTPase HRas (Homo sapiens), P01112; AID 759, 2007;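 active = GTP binding activity at least 20% away from the 100% baseline, either lowered as inhibitor or raised as activator; inconclusive = flagged as likely green fluorescent, judged across all proteins in the well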;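 also: 0% = unlabeled GTP competition control and 100% = no-compound control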
Target sequence (P01112 whole entry, looked up): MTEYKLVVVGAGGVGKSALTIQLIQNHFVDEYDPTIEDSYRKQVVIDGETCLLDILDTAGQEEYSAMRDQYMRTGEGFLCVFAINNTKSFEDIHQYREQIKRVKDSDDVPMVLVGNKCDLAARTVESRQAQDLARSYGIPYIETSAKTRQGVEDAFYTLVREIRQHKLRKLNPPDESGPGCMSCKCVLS
Rab2 wt GTP: modulators of GTP binding to Rab2A wildtype, primary screen, biochemical, dog, bead-based flow cytometry, multiplex; Ras-related protein Rab-2A (Canis lupus familiaris), P61105; GST-Rab2 wt beads, Bodipy-GTP binding; GTP binding activity, % at 10 µM; 190,000 tested, 0.19% active; AID 760, 2007;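 active = GTP binding activity at least 20 points away from 100%, either lowered or raised; inconclusive = signal likely due to the compound's own green fluorescence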;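 also: 0% = beads with excess unlabeled GTP and 100% = no-compound control corrected for plate trend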
Rac1 mut GTP: GTP binding modulators of activated mutant Rac1, primary screen, biochemical, bead-based flow cytometry, multiplex, fluorescent GTP | percent activity (GTP binding), % at 10 µM | GST-Rac1 activated beads; actives lie on both sides; 100% means binding = to untreated wells | 190,000 tested, 0.11% active | Ras-related C3 botulinum toxin substrate 1 (Homo sapiens), P63000;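 active = GTP binding at least 20 percentage points away from the 100% baseline, in either direction, so actives lie on both sides; inconclusive = Compound likely fluorescent itself, or too few beads counted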
Rab7 wt modul: modulators of GTP binding to Rab7, primary screen, biochemical, wildtype, multiplex bead flow cytometry. Rab7 GTPase wild type (dog), Bodipy-FL-GTP binding. GST-Rab7 beads, fluorescent GTP binding; actives lie on both sides; untreated = 100%, excess cold GTP = 0%. GTP binding activity (percent of control), % at 10 µM. 190,000 tested, 0.055% active. AID 758, 2007;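 active = fluorescent GTP binding to Rab7 beads changed by at least 20 points from the 100% baseline, either direction, mostly lower; inconclusive = compound itself probably fluorescent, or too few beads counted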;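 also: median green fluorescence of bound Bodipy-FL-GTP per Rab7 bead population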
Rac1 wt modul: wildtype Rac1 GTP binding modulators, primary screen, biochemical, GST-Rac1 beads, flow cytometry, multiplex; Ras-related C3 botulinum toxin substrate 1 (Homo sapiens), P63000; fluorescent GTP binding; actives lie on both sides; 0 = cold GTP competed, 100 = untreated; GTP binding activity (% of control), % at 10 µM; 190,000 tested, 0.27% active;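 active = GTP binding activity at least 20 points away from the 100% control level, either lower or higher; inconclusive = compound flagged as likely green fluorescent, judged across all proteins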
Cdc42 wt: modulators of GTP binding to wildtype Cdc42, primary screen, biochemical, multiplex bead flow cytometry, Bodipy-GTP; Cell division control protein 42 homolog (Homo sapiens), P60953; GST-Cdc42 beads; actives lie on both sides; percent activity (GTP binding), % at 10 µM; 190,000 tested, 0.2% active; AID 761, 2007;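 active = percent activity GTP binding at least 20 points away from the 100% baseline, either down as inhibitor or up as activator; inconclusive = compound flagged as likely green fluorescent from well-wide comparison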;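 also: median bead fluorescence of bound Bodipy-FL-GTP at 100 nM; 0% = excess unlabeled GTP control and 100% = no compound control; below 100% means less GTP binding so inhibitor and above means activator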
Target sequence (P60953 whole entry, looked up): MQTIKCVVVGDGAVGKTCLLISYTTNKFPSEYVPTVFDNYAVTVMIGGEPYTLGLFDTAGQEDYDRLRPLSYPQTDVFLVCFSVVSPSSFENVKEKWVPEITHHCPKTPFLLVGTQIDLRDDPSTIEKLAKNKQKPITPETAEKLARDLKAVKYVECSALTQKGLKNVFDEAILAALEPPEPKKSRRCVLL
Active calls of the source: *; ? = inconclusive; [ ] = another dose, or the depositor's remark.

SMILES	HRas wt GTP	Rab2 wt GTP	Rac1 mut GTP	Rab7 wt modul	Rac1 wt modul	Cdc42 wt
Cc1cccc(OCC(=O)N/N=C/c2ccc3c(c2)OCO3)c1	85	83	78*	92	82	77*
Cn1c(=O)c2cc(S(=O)(=O)NCCC(=O)NCc3ccccc3Cl)ccc2n(C)c1=O	68*	64*	85	91	89	68*
COc1cc(/C=C2/SC(=Nc3ccc(O)cc3)NC2=O)cc(OC)c1O	74*	70*	79*	86	59*	69*
Cc1ccc(C(=O)c2ccccc2C(=O)O)cc1C	123*[activator]	124*[activator]	132*[activator]	119	150*[activator]	135*[activator]
CCN(CC)c1ccc(-c2nn3c(-c4cccnc4)nnc3s2)cc1	73*	73*	84	88	83	72*
CC1=NN(c2ccc(Cl)c(C(=O)O)c2)C(=O)/C1=C\c1ccc(-c2ccc(C(=O)O)cc2)o1	90	88	87	91	89	87
C/C(=N\Nc1cc(C)nc(-c2ccccc2)n1)c1cccc([N+](=O)[O-])c1	88	84	86	89	73*	82
CCCCN(C)C(=S)Nc1ccc(Oc2ccccc2)cc1	100	103	100	103	104	97
O=C(O)c1ccc(N2CC3CC(C2)c2cccc(=O)n2C3)c(NC(=S)Nc2ccc(Br)cc2)c1 (stereo not given)	100	101	97	104	101	103
Cc1ccc(/C=N/NC(=O)c2ccc(Cn3cc([N+](=O)[O-])cn3)o2)cc1	99	101	99	100	99	99
COc1cc(/C=N/NC(=O)c2cc3ccccc3cc2O)ccc1OCCN1CCCCC1	85	86	76*	88	97	97
O=C(NCC1CCCO1)c1ccc2c(=O)n(CC3CCCO3)c(SCC(=O)N3CCCC3)nc2c1 (stereo not given)	97	99	100	100	100	101
CCNc1cc2n(c(=O)n1)CCc1cc(OC)c(OC)cc1-2	86	86	87	87	86	88
COc1ccc(S(=O)(=O)Cc2ccc(C(=O)N3CCN(c4cc(Cl)ccc4C)CC3)o2)cc1	80	72*	76*	77*	76*	74*
CC1=NNC(=O)C1C(c1ccccc1)C1C(=O)NN=C1C (stereo not given)	97	96	94	94	96	96
CCOC(=O)c1ccc(NC(=O)c2c(NC(=O)CCC(=O)O)sc3c2CCCCC3)cc1	93	92	89	100	90	89
Cc1ccc(C(=O)Nn2c(O)c(C=C3N=c4ccccc4=N3)sc2=S)cc1	73*	81	79*	86	72*	73*
Cc1ccccc1-n1c(SCc2c(C)noc2C)nnc1-c1cccnc1	110	115	110	111	132*[activator]	118
Cc1ccc(NS(=O)(=O)c2cc(NC(=O)c3ccc4c(c3)NC(=O)CS4)ccc2Cl)c(C)c1	116	129*[activator]	102	113	110	113
COc1ccc(/C=C2\CCCC3C2=NN(C(=O)c2scnc2C)C3c2ccc(OC)c(OC)c2)cc1OC (stereo not given)	67*	66*	85	88	81	66*
COc1cc(SC#N)ccc1N=Cc1c(C)[nH]n(-c2ccc(Cl)cc2)c1=O	94	90	96	97	93	95
CC(=O)c1ccc(N2CCN(C(=O)c3ccc4c(=O)n(-c5ccccc5)c(=O)[nH]c4c3)CC2)cc1	108	107	106	104	121*[activator]	105
COc1ccc(-n2cc(-c3ccccc3)c3c(N4CCOCC4)ncnc32)cc1	97	96	98	94	99	97
Cc1ccc(S(=O)(=O)CCC(=O)Nc2ccc(S(=O)(=O)N(C)C)cc2)cc1	102	102	99	109	100	99
Cc1cc2nc(/C(C#N)=C/c3ccncc3)[nH]c2cc1C	92	94	89	96	86	87
SMILES	HRas wt GTP	Rab2 wt GTP	Rac1 mut GTP	Rab7 wt modul	Rac1 wt modul	Cdc42 wt
CSc1nc(Cc2ccccc2)cc(=O)[nH]1	116	120*[activator]	122*[activator]	111	127*[activator]	120*[activator]
O=C1c2ccccc2C(=O)N1CCCCN(C(=O)c1cc2ccccc2oc1=O)c1ccc(Cl)cc1	51*	46*	53*	29*	50*	43*
COc1cccc(N2CCN(C(=O)CCCCCNc3nc(=S)[nH]c4ccccc34)CC2)c1	83	83	89	98	74*	79*
CCN(CC)S(=O)(=O)c1ccc2oc(C(=O)N3CCc4ccccc4C3)c(C)c2c1	110	108	107	109	128*[activator]	107
CCOC(=O)c1cc(C(=O)OCC)c2ccccn2c1=O	79*	88	88	76*	87	95
O=c1[nH]c2sc3c(c2c2nncn12)CCCC3	78*	77*	88	85	76*	79*
Cc1cccc(NC(=O)CN2C(=O)N/C(=C/c3ccc(-c4cccc(C(=O)O)c4C)o3)C2=O)c1	91	92	92	93	97	93
O=C(O)c1cccc(-n2cccc2/C=C2/NC(=O)N(c3ccc(Cl)cc3)C2=O)c1	82	75*	76*	88	67*	72*
COc1cc(/C=N/NC(=O)CCN2CCN(c3ccccc3)CC2)cc(OC)c1OC	86	80	90	94	79*	87
COc1ccc(S(=O)(=O)Nc2ccc(N3CCOCC3)nc2)cc1	96	94	94	94	96	94
O=C(CCc1nnc(CCCCc2ccccc2)o1)NCCN1CCCCC1=O	100	100	97	105	105	98
O=[N+]([O-])c1cc(-c2ncccn2)c([N+](=O)[O-])s1	96	92	76*	101	95	81
Cc1ccc(C)c(/C=C(\C(=O)O)c2ccc(S(=O)(=O)N3CCCCC3)s2)c1	96	94	89	103	95	94
COc1cccc(CN2CCCC(CNC(=O)c3ccc(F)cc3)C2)c1OC (stereo not given)	97	98	98	98	102	98
COc1ccc(-n2c(=S)[nH]c3c(oc4ccccc43)c2=O)cc1	99	94	98	98	111	96
CCc1cc(=O)[nH]c(SCCC(F)=C(F)F)n1	97	98	94	105	96	95
CC(=O)Nc1ccc(N2CC(C)(C)C2=O)cc1	99	101	97	109	103	97
O=C1/C(=C\c2ccc(-c3ccccc3Cl)o2)SC(=S)N1CC1CCCO1 (stereo not given)	55*	62*	59*	68*	59*	63*
